Drawing on the supplement of paper PMC13094657, this text covers cell viability and kynurenine production for seven compounds.

± gives the standard deviation of the averaged measurements.

The test system of experiment [1] is MDA-MB-231. Put plainly: cell viability relative to vehicle unstimulated control (fraction); higher = more viable cells. The note with it: pre-treatment time: 18 h then 24 h IFNg/TNF.
Experiment [2] relates to MDA-MB-231. Put plainly: kynurenine production, fold change vs DMSO IFNg/TNF control; higher = more kynurenine produced (less inhibition). The note with it: pre-treatment time: 18 h then 24 h IFNg/TNF. The method in brief: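 After trichloroacetic acid and p-dimethylaminobenzaldehyde treatment, supernatants were read at 492 nm, with 0–100 μM standards. These came from MDA-MB-231 cells (7 × 10^4/well, 96-well plates) pre-treated 18 h with natural products in 0.1% DMSO and then exposed 24 h to IFNγ (1 U/ml) and TNF (6.25 ng/ml) at 37°C. Values for kynurenine production are fold changes over same-plate cytokine-stimulated vehicle wells, averaged over duplicate plates in the first screening round.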
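For cell viability relative to vehicle unstimulated control in this document: viability of the cells left after supernatant collection, read with Deep Blue dye added for 4 h, as absorbance at 570 nm minus 600 nm.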

Regarding `C[C@H]1O[C@@H](O[C@H]2CC[C@@]3(C)[C@@H](CC[C@]4(C)[C@@H]3C=C[C@]35OC[C@@]6(CCC(C)(C)C[C@H]63)[C@@H](O)C[C@]54C)[C@]2(C)CO)[C@H](O)[C@@H](O[C@@H]2O[C@H](CO)[C@@H](O)[C@H](O)[C@H]2O)[C@H]1O` [Saikosaponin A] (compound dose: 10 uM), in the experiment on MDA-MB-231 [1], the cell viability turned out to be 1.015 ± 0.0091. Besides, the kynurenine production with MDA-MB-231 [2] is 0.824 ± 0.1.
As for `CC(=O)OC1CCC2(C)C(CCC3(C)C2CC=C2C4C(C)C(C)CCC4(C(=O)O)CCC23C)C1(C)C` (centres undefined) [Ursolic acid acetate] (compound dose: 10 uM), the cell viability in the experiment with MDA-MB-231 [1] came out at 1.11 ± 0.14. The kynurenine production in the experiment on MDA-MB-231 [2] amounted to 0.771 ± 0.053.
The corresponding values for `C[C@@]12CC[C@@H]3[C@@](CC[C@H]4[C@@]3(C)CCC[C@@]4(C)C(=O)O)(CC1=O)C2` [Isosteviol] (compound dose: 10 uM) are 1.02 ± 0.084 and 0.998 ± 0.055.
On the same counts, the results for `CC1(C)C2CC=C(C=O)C1C2` (single isomer, unassigned; (-)) [(-)-Myrtenal] (compound dose: 10 uM) are 0.988 ± 0.056 and 0.941 ± 0.084.
For the compound `C=C(C)[C@H]1CC=C(C)C(=O)C1` [D(+)-carvone] (compound dose: 10 uM), the cell viability in the experiment on MDA-MB-231 [1] came to 1 ± 0.026. Moreover, the kynurenine production in the experiment on MDA-MB-231 [2] came to 0.864 ± 0.022.
On to `C[C@@H]1[C@H]2[C@H](O[C@@H]3O[C@H](CO)[C@@H](O)[C@H](O)[C@H]3O)OC=C(C(=O)O)[C@H]2C[C@@H]1O` [Loganic acid] (compound dose: 10 uM), for which the cell viability in the experiment on MDA-MB-231 [1] is 0.999 ± 0.016. Besides, the kynurenine production in the experiment on MDA-MB-231 [2] was 1.01 ± 0.16.
On the same counts, the results for `CC1=CC[C@@H](C(C)(C)O)CC1` [α-Terpineol] (compound dose: 10 uM) are 1.02 ± 0.059 and 0.896 ± 0.0054.
